Source: PubChem BioAssay (NCATS)
Records with an inconclusive call do not appear. Calls of active or inactive are those of the source. Calls come from the whole dose curve; as a rule, active = well fitted inhibition curve with a large enough effect; inconclusive = small, poorly fitted or top-dose-only effect; inactive = flat fitted curve, though single readings scatter.

What was measured:
Assay in all cases: qHTS profiling for inhibitors of Plasmodium falciparum proliferation (AID 504749); note: nearly all actives have a fitted effect of over 60% in size
Conditions in all cases: P. falciparum in erythrocytes, SYBR Green DNA, 72 h; series mostly up to 28.7 µM
AS120 = test system: AS120
Summary of the method: (§1)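 Each compound contacts P. falciparum-infected red blood cells for 72 h at 37 C; lysis buffer (Tris, EDTA, saponin, Triton X, SYBR Green I) is added and fluorescence measured next morning; values normalized to controls.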

ATS189 = test system: ATS189
Summary of the method: as §1

ATS95 = test system: ATS95
Summary of the method: as §1

C2A = test system: C2A
Summary of the method: as §1

CP185 = test system: CP185
Summary of the method: as §1

CP191 = test system: CP191
Summary of the method: as §1

CP192 = test system: CP192
Summary of the method: as §1

CP194 = test system: CP194
Summary of the method: as §1

CP201 = test system: CP201
Summary of the method: as §1

CP203 = test system: CP203
Summary of the method: as §1

Measured: Potency

O=C(CCBr)N1CCN(C(=O)CCBr)CC1
inactive: all assays above

O=S1(=O)OC(c2ccc(O)cc2)(c2ccc(O)cc2)c2ccccc21
inactive: all assays above

O=C(OOC(=O)c1ccccc1)c1ccccc1
inactive: all assays above

CCCCOC(=O)c1ccc(N)cc1
inactive: all assays above

CC(C)=CCC/C(C)=C/CO
inactive: all assays above

Cc1c(N(C)C)c(=O)n(-c2ccccc2)n1C
inactive: all assays above

COC(=O)c1ccc(O)cc1
inactive: all assays above

O=C(O)COC(=O)Cc1ccccc1Nc1c(Cl)cccc1Cl
inactive: all assays above

NS(=O)(=O)c1cc(-c2nn[nH]n2)c(NCc2cccs2)cc1Cl
inactive: all assays above

CC(=O)Nc1ccc(OCCOCCOc2ccc(NC(C)=O)cc2)cc1
inactive: all assays above

CNc1c2c(nn1C)CCCC2
inactive: all assays above

CCN(CC)CCOC(=O)C(c1ccccc1)c1ccccc1
inactive: all assays above

OC[C@@H](O)[C@@H](O)[C@H](O)[C@H](O)CO
inactive: all assays above

CC(C)CCOC(=O)c1ccc(N(C)C)cc1
inactive: all assays above

O=C(O)CNC(=O)c1ccccc1I
inactive: all assays above

NS(=O)(=O)c1ccc(NC(=O)CCC(=O)O)cc1
inactive: all assays above

OCc1ccc(Cl)cc1Cl
inactive: all assays above

CN(C/C=C/C#CC(C)(C)C)Cc1cccc2ccccc12
inactive: all assays above

Cc1c(NC(C)C)c(=O)n(-c2ccccc2)n1C
inactive: all assays above

CCOc1ccc(C(=O)OCCN(CC)CC)cc1
inactive: all assays above

CCCCCCCCCCC(CO)CCCCCCCC (stereo not given)
inactive: all assays above

CCOC(=O)c1cccnc1
inactive: all assays above
